For 13 molecules, composite z-score and z-score results are on record in PubChem BioAssay.

The source made the active and inactive calls.

A short description of test [1]: binders of probe aFSTL3 on microarray, primary screen, stem cell growth factor project, biochemical, small-molecule microarray, fluorescence 635/667 (AID 1064).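 Further: measures binding of the biotinylated anti-FSTL3 antibody to printed compounds.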 Conditions: higher = more signal.
Test [2] can be described thus: binders from COS7 lysate, DM2A8 probe, primary screen, torsin A project, cell lysate, small-molecule microarray, fluorescence 635/667 (AID 1065). Conditions: higher = more signal, COS7 lysate expressing mutant human TOR1A.
A short description of test [3]: binders of probe aFGF2 on microarray, primary screen, stem cell growth factor project, biochemical, small-molecule microarray, fluorescence 635/667 (AID 1067).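 Further: measures binding of biotinylated aFGF2 protein to printed compounds on slides; z-score merges feature fluorescence and signal-to-noise across triplicate slides.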 The following applies: higher = more signal.
Test [4] in a line: binders of probe aFGF10 on microarray, primary screen, stem cell growth factor project, biochemical, small-molecule microarray, fluorescence 635/667 (AID 1071).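 Further: score merges 667 nm spot intensity and signal to noise from triplicate slides.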 Conditions: higher = more signal.
Test [5] has as its target Neurogenic locus notch homolog protein 2 (Homo sapiens) (UniProt Q04721). As to the kind of experiment: Notch2 binders on small-molecule microarrays, primary screen, biochemical, small-molecule microarray, 635 nm fluorescence, stem cell growth factors (AID 1073). Conditions: Notch2 binding, higher = more signal.
For test [6], the target named is Pro-neuregulin-1, membrane-bound isoform (Homo sapiens) (UniProt Q02297). As to the kind of experiment: NRG1 binders on small-molecule microarrays, primary screen, psychiatric disease protein project, biochemical, small-molecule microarray, fluorescence 635/667 (AID 1075).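 Further: score combines 667 nm spot fluorescence with signal to noise.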 Conditions: NRG1 binding, 635 nm fluorescence, higher = more signal.
Pro-neuregulin-1, membrane-bound isoform (Homo sapiens), sequence (Q02297 whole entry, looked up, the tested form may be a part, canonical isoform): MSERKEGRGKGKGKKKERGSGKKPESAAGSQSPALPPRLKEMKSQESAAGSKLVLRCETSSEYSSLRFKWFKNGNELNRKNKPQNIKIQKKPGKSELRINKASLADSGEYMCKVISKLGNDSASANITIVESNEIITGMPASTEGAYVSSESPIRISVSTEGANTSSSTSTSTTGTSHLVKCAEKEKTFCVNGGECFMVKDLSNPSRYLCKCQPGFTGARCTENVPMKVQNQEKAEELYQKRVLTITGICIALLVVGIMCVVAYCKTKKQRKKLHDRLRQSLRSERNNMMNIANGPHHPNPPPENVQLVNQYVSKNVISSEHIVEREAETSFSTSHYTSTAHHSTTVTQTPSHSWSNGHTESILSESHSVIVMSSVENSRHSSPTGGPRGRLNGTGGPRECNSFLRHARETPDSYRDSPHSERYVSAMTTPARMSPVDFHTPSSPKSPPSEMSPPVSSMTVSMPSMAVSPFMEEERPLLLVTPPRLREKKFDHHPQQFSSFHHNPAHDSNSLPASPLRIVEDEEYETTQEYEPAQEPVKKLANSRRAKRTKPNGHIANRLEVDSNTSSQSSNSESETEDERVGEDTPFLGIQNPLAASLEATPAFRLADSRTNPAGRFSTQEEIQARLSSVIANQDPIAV
Test [7] relates to Neuregulin-1 EGF-like domain. The test is described as follows: binders of neuregulin-1 EGF-like domain, primary screen, biochemical, small-molecule microarray, 635 nm fluorescence (AID 1081).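 Further: binding of the protein to compounds printed on small-molecule microarray slides.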 The following applies: small-molecule microarray binding, higher = more signal.
The nature of test [8]: FRG1 promoter luciferase signal modulators, primary screen, FRG1 inhibition for FSHD, cell-based, C2C12 myotubes, firefly/Renilla luciferase, luminescence (AID 1084). The following applies: higher = more signal, called active from +8 up or from −8 down.
A short description of test [9]: binders of probe aFST on microarray, primary screen, stem cell growth factor project, biochemical, small-molecule microarray, fluorescence 635/667 (AID 1086).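 Further: score merges 667 nm fluorescence with signal-to-noise of each printed compound spot.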 The following applies: higher = more signal.
Test [10] in a line: binders of probe aHhip on microarray, primary screen, stem cell growth factor project, biochemical, small-molecule microarray, fluorescence 635/667 (AID 1087).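 Further: score merges spot fluorescence at 667nm with spot signal to noise ratio.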 The following applies: higher = more signal.

Neurogenic locus notch homolog protein 2 (Homo sapiens), sequence (Q04721 whole entry, looked up, canonical isoform): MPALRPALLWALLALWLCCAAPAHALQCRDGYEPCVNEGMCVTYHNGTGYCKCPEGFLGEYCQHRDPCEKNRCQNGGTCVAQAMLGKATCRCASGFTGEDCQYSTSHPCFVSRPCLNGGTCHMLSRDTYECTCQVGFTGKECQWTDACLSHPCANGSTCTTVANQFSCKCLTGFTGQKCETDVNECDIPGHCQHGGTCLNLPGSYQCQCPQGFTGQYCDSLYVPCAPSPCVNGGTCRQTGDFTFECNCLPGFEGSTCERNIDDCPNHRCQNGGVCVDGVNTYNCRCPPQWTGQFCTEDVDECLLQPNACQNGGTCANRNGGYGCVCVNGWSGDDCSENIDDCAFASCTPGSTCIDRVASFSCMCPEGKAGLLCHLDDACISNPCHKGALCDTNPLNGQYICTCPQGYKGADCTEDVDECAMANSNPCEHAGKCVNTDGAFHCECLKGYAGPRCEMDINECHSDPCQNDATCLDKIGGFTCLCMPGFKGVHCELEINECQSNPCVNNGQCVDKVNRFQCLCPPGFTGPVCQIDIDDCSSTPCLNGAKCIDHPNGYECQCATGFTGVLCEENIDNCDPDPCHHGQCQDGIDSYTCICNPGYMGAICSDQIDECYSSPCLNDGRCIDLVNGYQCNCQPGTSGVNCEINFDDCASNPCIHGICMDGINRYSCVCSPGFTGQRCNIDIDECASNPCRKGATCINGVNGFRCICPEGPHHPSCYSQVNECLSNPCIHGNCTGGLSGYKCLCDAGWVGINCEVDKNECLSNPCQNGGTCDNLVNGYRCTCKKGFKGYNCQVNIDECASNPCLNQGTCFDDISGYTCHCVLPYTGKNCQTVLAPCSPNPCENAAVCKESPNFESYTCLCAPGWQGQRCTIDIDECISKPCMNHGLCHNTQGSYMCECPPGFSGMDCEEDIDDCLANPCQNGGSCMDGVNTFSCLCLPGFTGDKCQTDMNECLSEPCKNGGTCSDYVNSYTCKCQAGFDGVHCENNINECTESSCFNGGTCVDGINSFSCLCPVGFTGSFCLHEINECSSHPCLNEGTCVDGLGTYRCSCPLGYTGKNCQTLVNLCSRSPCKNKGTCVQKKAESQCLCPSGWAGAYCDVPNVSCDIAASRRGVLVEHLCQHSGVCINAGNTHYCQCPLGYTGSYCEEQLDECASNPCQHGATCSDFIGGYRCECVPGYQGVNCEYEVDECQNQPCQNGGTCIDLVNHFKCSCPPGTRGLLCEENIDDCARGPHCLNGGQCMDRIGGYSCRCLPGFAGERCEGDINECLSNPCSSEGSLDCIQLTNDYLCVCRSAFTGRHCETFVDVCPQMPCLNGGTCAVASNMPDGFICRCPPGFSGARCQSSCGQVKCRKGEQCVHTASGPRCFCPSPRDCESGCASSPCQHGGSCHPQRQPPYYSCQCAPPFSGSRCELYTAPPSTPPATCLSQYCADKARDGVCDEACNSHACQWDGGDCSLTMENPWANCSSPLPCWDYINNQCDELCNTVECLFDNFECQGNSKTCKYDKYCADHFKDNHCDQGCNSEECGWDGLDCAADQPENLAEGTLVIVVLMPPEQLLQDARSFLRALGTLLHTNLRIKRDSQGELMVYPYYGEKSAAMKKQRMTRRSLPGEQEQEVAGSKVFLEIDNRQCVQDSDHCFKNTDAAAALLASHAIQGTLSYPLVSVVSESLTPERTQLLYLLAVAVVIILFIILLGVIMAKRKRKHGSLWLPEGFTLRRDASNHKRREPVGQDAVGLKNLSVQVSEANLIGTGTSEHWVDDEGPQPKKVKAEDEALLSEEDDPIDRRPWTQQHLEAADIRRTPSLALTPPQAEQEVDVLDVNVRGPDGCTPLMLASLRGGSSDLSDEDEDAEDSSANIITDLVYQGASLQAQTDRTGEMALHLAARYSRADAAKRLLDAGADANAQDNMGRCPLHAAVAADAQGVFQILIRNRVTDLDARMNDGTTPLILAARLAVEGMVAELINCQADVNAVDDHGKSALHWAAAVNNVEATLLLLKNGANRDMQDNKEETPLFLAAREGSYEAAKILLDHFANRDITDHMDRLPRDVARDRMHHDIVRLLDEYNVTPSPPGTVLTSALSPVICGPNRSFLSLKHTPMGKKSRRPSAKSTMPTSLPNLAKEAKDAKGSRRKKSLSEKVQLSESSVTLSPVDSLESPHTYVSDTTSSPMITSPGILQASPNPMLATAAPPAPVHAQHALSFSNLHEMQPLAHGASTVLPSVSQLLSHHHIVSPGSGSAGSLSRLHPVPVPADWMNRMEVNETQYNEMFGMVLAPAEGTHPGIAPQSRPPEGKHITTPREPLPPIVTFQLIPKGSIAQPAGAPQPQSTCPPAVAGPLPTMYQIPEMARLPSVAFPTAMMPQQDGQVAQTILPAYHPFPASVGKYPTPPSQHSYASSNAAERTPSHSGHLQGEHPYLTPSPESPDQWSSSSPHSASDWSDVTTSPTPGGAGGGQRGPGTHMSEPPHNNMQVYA

As for `COc1ccc(CCNC(=O)[C@@H]2c3ccccc3C(=O)N(Cc3cc(F)cc(C(F)(F)F)c3)[C@H]2c2ccc(CO)cc2)cc1`, the composite z-score in [1] came out at 1.65; in test [2] it was 0.705; in test [3], 0.272; in test [4], 0.235; in test [5], 0.158; in test [6], 1.17. Further, the composite z-score in test [7] is 0.975; in test [9], 2.49; in test [10], -0.251. Further, in test [8], the z-score is -1.36 (inactive).
For `C=C[C@@H](CO)NS(=O)(=O)c1ccc(Br)cc1`, the composite z-score in test [1] was 0.265; in test [2] it was -0.066; in test [3] it was -0.22; in test [4], -0.426; in [5] it was -1.14; in test [6] it was -0.361. For the same molecule, the composite z-score in test [7] was -0.14; in test [9], -0.257; in [10], -0.156. Further, the z-score in test [8] was -1.84 (inactive).
For `C=CCNC(=O)[C@H]1[C@@H]2C(=O)O[C@@H](c3ccccc3)[C@@H](c3ccccc3)N2[C@@H](c2ccc(O)cc2)[C@]12C(=O)Nc1ccc(C#CCC(C(=O)OC)C(=O)OC)cc12`, the composite z-score in test [1] is -0.102; in test [2] it was -0.0975; in [3] it was -0.0878; in [4], 0.0813; in [5] it was 0.136; in [6] it was 0.0652. Besides, the composite z-score in test [7] is 1.19; in test [9], 0.0765; in test [10] it was -0.261. Also, the z-score in [8] was -0.32 (inactive).
Turning to `CO[C@H]1O[C@H](CO)[C@@H](OC(=O)Nc2cccc(F)c2)[C@H](OC(=O)c2cc3ccccc3[nH]2)[C@H]1OC(=O)c1cc2ccccc2[nH]1`, the composite z-score in test [1] is -0.277; in test [2] it was -0.108; in [3] it was -0.0355; in [4], 0.463; in test [5], -0.0665; in [6], 1.33. For the same molecule, the composite z-score in test [7] was 0.24; in [9], -0.238; in [10] it was -0.0726. Besides, the z-score in [8] is -1.46 (inactive).
With `CCCC[C@@H](O)C1=C(C)Cn2c(=O)n(-c3ccccc3)c(=O)n2[C@H]1CO`, the composite z-score was -0.571 in [1]; -0.0827 in test [2]; -0.092 in [3]; 0.361 in test [4]; -0.362 in [5]; -0.773 in test [6]. The composite z-score in [7] was -0.151; in test [9], -0.378; in test [10], 0.0053. In addition, in test [8], the z-score is -0.755 (inactive).
Consider `CCOC(=O)C1=C[C@@H](C(C)(C)C)N(S(=O)(=O)c2ccc(C)cc2)[C@H]1c1ccc(OC)cc1`, for which the composite z-score in [1] is -0.491; in test [2] it was -0.103; in test [3] it was 0.0111; in test [4] it was 0.726; in test [5], 1.56; in test [6] it was 0.348. In addition, the figures for the composite z-score in test [7], in test [9] and in test [10] were 1.19, 0.525 and -0.212, respectively. In test [8], the z-score was -3.35 (inactive).
For `COc1c(C)cc(-c2cc3c(c(CCc4ccccc4)n2)[Si](C(C)C)(C(C)C)O[C@H]3c2ccccc2)cc1C`, the composite z-score in test [1] was -0.473; in test [2] it was -0.0939; in [3], -0.166; in [4], -0.0024; in test [5], -0.0773; in test [6], -0.133. Also, the composite z-score in [7] was -0.0748; in [9], 0.125; in [10], -0.0296. Further, the z-score in [8] was -0.278 (inactive).
In the case of `CC(C)[Si](C#Cc1ccccc1)(O[C@H](c1ccccc1)c1cn(Cc2ccccc2)nn1)C(C)C`, the composite z-score was -0.527 in test [1]; 0.884 in [2]; -0.123 in [3]; 0.76 in test [4]; 0.534 in test [5]; 0.8 in test [6]. Also, the composite z-score in test [7] is 1.28; in test [9] it was 0.0643; in test [10] it was 0.107. Moreover, the z-score in test [8] is 0.92 (inactive).
As to `CC[C@@H]1C=C(C(=O)O)[C@H](c2cccc(Cl)c2)N1S(=O)(=O)c1ccc(C)cc1`, the composite z-score in test [1] came to 0.0801; in [2], 0.969; in [3], 0.0263; in test [4], 0.516; in test [5] it was 1.36; in [6], 1.27. In addition, the composite z-score stood at 0.855 in [7], 0.177 in test [9] and 0.0424 in test [10]. In addition, in test [8], the z-score was -1.53 (inactive).
`COCCCNC(=O)[C@]1(Cc2ccccc2CN=[N+]=[N-])N=C(c2ccc(OCCCO)cc2)O[C@@H]1c1ccccc1N=[N+]=[N-]`: the composite z-score in test [1] is 1.19; in test [2] it was 0.694; in test [3] it was 0.359; in test [4], 0.425; in [5], 1.43; in test [6] it was 0.527. Besides, the composite z-score in test [7] was 1.11; in [9] it was 0.762; in [10] it was 0.0623. For the same molecule, the z-score in test [8] was -0.881 (inactive).
As to `C=CCC(OC(C)=O)[C@@H]1[C@@H](N(Cc2cccc3ccccc23)C(=O)c2ccc(C)cc2)c2cc(OCCCO)ccc2N1C(=O)Cc1ccc2ccccc2c1` (stereo not given in full), the composite z-score in [1] is 0.151; in test [2] it was -0.124; in test [3] it was 0.0348; in test [4], 0.021; in [5], -0.0785; in test [6], -0.158. Further, the composite z-score in test [7] was -0.665; in [9], 0.0338; in test [10], 0.127. The z-score in [8] was -2.29 (inactive).
In the case of `O=C1N(Cc2ccccc2)c2ccccc2C[C@@]12N=C(c1ccc(OCCCO)cc1)O[C@H]2c1ccccc1`, the composite z-score was -0.0448 in test [1]; 0.0182 in test [2]; -0.0129 in [3]; 0.311 in test [4]; 0.18 in test [5]; 0.909 in test [6]. Also, the composite z-score is 1.14 in [7], -0.238 in [9] and -0.0925 in [10]. The z-score in [8] was -2.64 (inactive).
`C[C@]1(C(=O)NCC(F)(F)F)c2ccccc2C(=O)N(Cc2cc(C(F)(F)F)cc(C(F)(F)F)c2)[C@H]1c1ccc(CO)cc1`: the composite z-score was 0.227 in [1]; -0.616 in test [2]; -0.0578 in [3]; 0.0766 in [4]; -0.317 in test [5]; 0.275 in test [6]. The values for the composite z-score in test [7], in test [9] and in [10] were 1.11, 0.0351 and -0.0994, respectively. Further, in test [8], the z-score is 0.549 (inactive).
